Measured values taken from PubChem BioAssay.
A number with no mark means an inactive call. A call without a number means that no potency is given here. For some of these results: Potency and affinity values are given separately. Active and inactive are the calls of the source. Unless noted, how the calls were made is not given here.

Tests used:
[1] = antimalarial activity against Dd2 strain (AID 2302;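 active means growth inhibition above 50% at the single 2 µM test dose, taken to imply half-maximal potency below 2 µM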); conditions: P. falciparum Dd2 in RBCs, LDH growth readout, 72 h; at 2 µM; hits give high values
[2] = human hepatoma cell viability loss – ATP luminescence, cytotoxicity control for P. falciparum antimalarial project, primary screen (AID 2303;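 active means inhibition above 50%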); conditions: HepG2 viability, 24-48 h, at 10 µM, hits give high values
[3] = biological target: L-lactate dehydrogenase (Plasmodium falciparum (isolate CDC / Honduras)) (UniProt Q27743); experiment: PfLDH activity inhibition – cell lysate, 3D7 strain, counter-screen for P. falciparum growth inhibition project (AID 2304); conditions: P. falciparum 3D7 crude extract, LDH APAD/NBT absorbance; at 2 µM; hits give high values
[4] = inhibition of 3D7 malaria parasite growth – strain 3D7 (AID 2306); conditions: P. falciparum 3D7 erythrocytic growth, LDH absorbance, 72 h; at 2 µM; hits give high values
[5] = biological target: Calcium-dependent protein kinase 1 (Plasmodium falciparum (isolate 3D7)) (UniProt P62344); experiment: PfCDPK1 kinase inhibitors, biochemical, TCAMS library (AID 1159585; cut-off not given, nearly all actives have IC50 up to about 0.98 µM;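 further: inhibitors leave more ATP so luminescence rises with inhibition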); conditions: recombinant PfCDPK1, Kinase-Glo ATP depletion luminescence
[6] = biological target: Plasmodium falciparum protein kinase 6 (PK6, PF3D7_1337100) (UniProt Q8IDW1); experiment: PfPK6 kinase inhibitors, biochemical, TCAMS library (AID 1159586); conditions: recombinant PfPK6, Kinase-Glo ATP depletion luminescence
[7] = biological target: Protein kinase 7 (PK7), Plasmodium falciparum 3D7 (PF3D7_0213400) (UniProt Q7YTF7); experiment: inhibition of Plasmodium PK7 catalytic activity – biochemical, TCAMS antimalarial set, Kinase-Glo luminescence (AID 1159587); conditions: recombinant PfPK7, Kinase-Glo ATP depletion luminescence
[8] = biological target: Calcium-dependent protein kinase 4 (Plasmodium falciparum (isolate 3D7)) (UniProt Q8IBS5); experiment: PfCDPK4 kinase inhibitors, biochemical, TCAMS library (AID 1159588; cut-off not given, nearly all actives have IC50 up to about 0.91 µM); conditions: recombinant PfCDPK4, Kinase-Glo ATP depletion luminescence
Chain of Calcium-dependent protein kinase 4 (Plasmodium falciparum (isolate 3D7)) (Q8IBS5 whole entry, looked up): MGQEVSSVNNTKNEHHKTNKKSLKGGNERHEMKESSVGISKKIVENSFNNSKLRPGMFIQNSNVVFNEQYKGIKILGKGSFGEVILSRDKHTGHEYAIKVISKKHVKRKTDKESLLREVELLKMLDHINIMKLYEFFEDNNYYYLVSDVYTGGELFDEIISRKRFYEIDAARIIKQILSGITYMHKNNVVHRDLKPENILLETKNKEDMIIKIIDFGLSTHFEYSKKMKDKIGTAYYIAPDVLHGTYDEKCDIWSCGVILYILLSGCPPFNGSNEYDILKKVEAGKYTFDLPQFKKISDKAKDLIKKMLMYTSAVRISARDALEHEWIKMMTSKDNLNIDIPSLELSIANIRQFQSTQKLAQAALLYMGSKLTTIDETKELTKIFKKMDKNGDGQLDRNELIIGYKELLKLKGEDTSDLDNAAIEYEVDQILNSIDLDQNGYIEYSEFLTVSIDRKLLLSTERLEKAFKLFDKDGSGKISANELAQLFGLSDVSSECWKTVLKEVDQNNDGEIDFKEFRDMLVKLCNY

Chain of L-lactate dehydrogenase (Plasmodium falciparum (isolate CDC / Honduras)) (Q27743 whole entry, looked up): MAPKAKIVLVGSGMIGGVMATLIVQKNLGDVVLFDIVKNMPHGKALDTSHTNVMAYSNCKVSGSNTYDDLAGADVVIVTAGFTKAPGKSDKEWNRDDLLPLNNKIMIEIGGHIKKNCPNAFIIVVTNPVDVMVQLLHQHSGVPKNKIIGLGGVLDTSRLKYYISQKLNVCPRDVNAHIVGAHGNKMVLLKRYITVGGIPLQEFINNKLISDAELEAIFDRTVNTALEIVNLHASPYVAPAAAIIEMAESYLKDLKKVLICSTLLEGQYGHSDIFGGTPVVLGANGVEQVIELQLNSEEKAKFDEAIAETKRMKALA
Chain of Protein kinase 7 (PK7), Plasmodium falciparum 3D7 (PF3D7_0213400) (Q7YTF7 1-343): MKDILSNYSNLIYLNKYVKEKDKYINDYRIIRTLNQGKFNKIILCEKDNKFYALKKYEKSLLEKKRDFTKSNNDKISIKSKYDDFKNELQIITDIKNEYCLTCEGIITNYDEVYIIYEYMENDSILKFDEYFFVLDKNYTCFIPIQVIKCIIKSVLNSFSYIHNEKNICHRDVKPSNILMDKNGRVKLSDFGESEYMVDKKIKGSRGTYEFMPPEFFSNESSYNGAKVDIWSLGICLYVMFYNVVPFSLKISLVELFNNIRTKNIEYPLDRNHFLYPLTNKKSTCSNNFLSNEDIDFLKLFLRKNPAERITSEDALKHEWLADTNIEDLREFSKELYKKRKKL
Chain of Calcium-dependent protein kinase 1 (Plasmodium falciparum (isolate 3D7)) (P62344 whole entry, looked up): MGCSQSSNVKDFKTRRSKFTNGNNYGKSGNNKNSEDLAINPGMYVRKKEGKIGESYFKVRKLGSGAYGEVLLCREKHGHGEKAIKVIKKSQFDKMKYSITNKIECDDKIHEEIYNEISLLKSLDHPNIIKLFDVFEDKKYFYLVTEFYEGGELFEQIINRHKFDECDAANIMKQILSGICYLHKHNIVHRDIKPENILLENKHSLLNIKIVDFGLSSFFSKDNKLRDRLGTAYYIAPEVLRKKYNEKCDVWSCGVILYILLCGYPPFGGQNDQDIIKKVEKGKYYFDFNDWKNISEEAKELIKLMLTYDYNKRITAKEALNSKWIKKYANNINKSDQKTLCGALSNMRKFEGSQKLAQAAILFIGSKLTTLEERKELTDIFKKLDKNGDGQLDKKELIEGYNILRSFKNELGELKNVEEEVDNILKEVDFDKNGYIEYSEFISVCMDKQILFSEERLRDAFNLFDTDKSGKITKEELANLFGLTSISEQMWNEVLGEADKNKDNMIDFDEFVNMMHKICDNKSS
Chain of Plasmodium falciparum protein kinase 6 (PK6, PF3D7_1337100) (Q8IDW1 1-305): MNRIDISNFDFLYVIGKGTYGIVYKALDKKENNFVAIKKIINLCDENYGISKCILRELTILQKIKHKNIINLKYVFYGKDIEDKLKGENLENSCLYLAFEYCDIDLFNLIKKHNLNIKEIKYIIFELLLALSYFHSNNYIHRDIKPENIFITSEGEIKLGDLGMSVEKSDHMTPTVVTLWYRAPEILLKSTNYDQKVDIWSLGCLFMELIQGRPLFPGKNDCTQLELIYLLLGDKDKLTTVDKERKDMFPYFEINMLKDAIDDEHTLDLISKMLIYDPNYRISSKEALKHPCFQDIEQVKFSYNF

For `CCCOc1ccc(OCCCON2C(N)=NC(N)=NC2(C)C)cc1`, the growth inhibition [1] was 94% (active), the inhibition [2] was 59% (active) and the inhibition [3] was 5%. For the same compound, the growth inhibition [4] was 96% (active), the outcome [5] was “inactive” and the outcome [6] was “inactive”. The outcome [7] was “inactive” and the outcome [8] was “inactive”.

For `O=C(Nc1ccc(F)c(C(F)(F)F)c1)N[C@H]1CCN(CCCCCNC(=O)[C@@H]2C[C@H]2c2ccc(Cl)c(Cl)c2)C1`, the growth inhibition [1] was 0%, the inhibition [2] was 46% and the inhibition [3] was 7%. The growth inhibition [4] was 90% (active), the outcome [5] was “inactive” and the outcome [6] was “inactive”. For the same compound, the outcome [7] was “inactive” and the outcome [8] was “inactive”.

In the case of `CC(C)C[C@H](NC(=O)c1cccc(F)c1)C(=O)N[C@H](/C=N/NC(=O)c1ccccc1)CCc1ccccc1`, the growth inhibition [1] is reported as 71% (active), the inhibition [2] is reported as 0% and the inhibition [3] is reported as 2%. The growth inhibition [4] was 93% (active), the outcome [5] was “inactive” and the outcome [6] was “inactive”. The outcome [7] was “inactive” and the outcome [8] was “inactive”.

Compound `O=C(Nc1cccc(OC2CCN(Cc3ccccc3)CC2)c1)c1ccc([N+](=O)[O-])cc1` has a growth inhibition [1] of 2%, an inhibition [2] of 6% and an inhibition [3] of 3%. The growth inhibition [4] was 100% (active), the outcome [5] was “inactive” and the outcome [6] was “inactive”. The outcome [7] was “inactive” and the outcome [8] was “inactive”.

In the case of `Cc1[nH]c(C)c(-c2ccc(-c3cccc(OC(F)(F)F)c3)nc2)c(=O)c1Cl`, the growth inhibition [1] is reported as 97% (active), the inhibition [2] is reported as 30% and the inhibition [3] is reported as -2%. The growth inhibition [4] was 98% (active), the outcome [5] was “inactive” and the outcome [6] was “inactive”. The outcome [7] was “inactive” and the outcome [8] was “inactive”.

With `CCCCCCCCn1ccc(=N)cc1` the growth inhibition [1] was 84% (active), the inhibition [2] was 49% and the inhibition [3] was -5%. The growth inhibition [4] was 91% (active), the outcome [5] was “inactive” and the outcome [6] was “inactive”. The outcome [7] was “inactive” and the outcome [8] was “inactive”.

With `O=C(Nc1ccccc1Cl)c1cc2ccccc2cc1O` the growth inhibition [1] was 72% (active), the inhibition [2] was 2% and the inhibition [3] was -4%. The growth inhibition [4] was 94% (active), the outcome [5] was “inactive” and the outcome [6] was “inactive”. For the same compound, the outcome [7] was “inactive” and the outcome [8] was “inactive”.

For `CCN(CC)CCN(Cc1ccc(-c2ccc(C(F)(F)F)cc2)cc1)C(=O)c1ccc(-c2ccc(NC(=O)OC)cc2C)cc1`, the growth inhibition [1] was 42%, the inhibition [2] was 66% (active) and the inhibition [3] was -6%. The growth inhibition [4] was 93% (active), the outcome [5] was “inactive” and the outcome [6] was “inactive”. For the same compound, the outcome [7] was “inactive” and the outcome [8] was “inactive”.

`O=C1Nc2cccc3c2C1(CCCCCN1CCC(c2c[nH]c4ccncc24)CC1)CCC3` (stereo not given) gave a growth inhibition [1] of 3%, an inhibition [2] of 8% and an inhibition [3] of 6%. For the same compound, the growth inhibition [4] was 95% (active), the outcome [5] was “inactive” and the outcome [6] was “inactive”. The outcome [7] was “inactive” and the outcome [8] was “inactive”.

In the case of `Cc1ccc(F)c(OCC2CCN(c3ncc(C(=O)NC4CC4)cc3Cl)CC2)c1`, the growth inhibition [1] is reported as 95% (active), the inhibition [2] is reported as 9% and the inhibition [3] is reported as -3%. For the same compound, the growth inhibition [4] was 96% (active), the outcome [5] was “inactive” and the outcome [6] was “inactive”. The outcome [7] was “inactive” and the outcome [8] was “inactive”.

With `CNc1ccc(CNCc2cccc(-c3ccc(-c4nc5ccc(C(F)(F)F)cc5[nH]4)cc3)c2)cc1` the growth inhibition [1] was 100% (active), the inhibition [2] was 21% and the inhibition [3] was 0%. The growth inhibition [4] was 101% (active), the outcome [5] was “inactive” and the outcome [6] was “inactive”. For the same compound, the outcome [7] was “inactive” and the outcome [8] was “inactive”.

Work on `O=C(Nc1cccc(-c2ccc(-c3nc4ccccc4[nH]3)cc2)c1)c1cccnc1` yielded a growth inhibition [1] of 1%, an inhibition [2] of 18% and an inhibition [3] of -5%. For the same compound, the growth inhibition [4] was 100% (active), the outcome [5] was “inactive” and the outcome [6] was “inactive”. The outcome [7] was “inactive” and the outcome [8] was “inactive”.

`O=C(/C=C/c1ccc(Cl)c(Cl)c1)NCCCCCN1CCC(NC(=O)c2cc(Cl)ccc2F)CC1` gave a growth inhibition [1] of 32%, an inhibition [2] of 48% and an inhibition [3] of 4%. The growth inhibition [4] was 92% (active), the outcome [5] was “inactive” and the outcome [6] was “inactive”. For the same compound, the outcome [7] was “inactive” and the outcome [8] was “inactive”.

Compound `Oc1ccc(CCNCc2ccc(OCc3ccccc3)c(OCc3ccccc3)c2)cc1` has a growth inhibition [1] of 9%, an inhibition [2] of 31% and an inhibition [3] of -3%. For the same compound, the growth inhibition [4] was 88% (active), the outcome [5] was “inactive” and the outcome [6] was “inactive”. The outcome [7] was “inactive” and the outcome [8] was “inactive”.

For `COc1ccc2ncc(F)c([C@H](O)CN3CCC(NCc4ccc5c(c4)NC(=O)CS5)CC3)c2c1`, the growth inhibition [1] was 98% (active), the inhibition [2] was 7% and the inhibition [3] was -13%. The growth inhibition [4] was 102% (active), the outcome [5] was “inactive” and the outcome [6] was “inactive”. For the same compound, the outcome [7] was “inactive” and the outcome [8] was “inactive”.

For `CCc1cn2c3c(cc(C(=O)N[C@@H](Cc4ccccc4)[C@H](O)CNCC(C)C)cc13)N(C)S(=O)(=O)CC2`, the growth inhibition [1] was 99% (active), the inhibition [2] was -1% and the inhibition [3] was -6%. For the same compound, the growth inhibition [4] was 98% (active), the outcome [5] was “inactive” and the outcome [6] was “inactive”. For the same compound, the outcome [7] was “inactive” and the outcome [8] was “inactive”.

`CN(C)CCN(C)Cc1ccc(-c2ccc(NC(=O)c3cccc(C#N)c3)cc2)cc1` gave a growth inhibition [1] of 49%, an inhibition [2] of 20% and an inhibition [3] of 2%. For the same compound, the growth inhibition [4] was 89% (active), the outcome [5] was “inactive” and the outcome [6] was “inactive”. For the same compound, the outcome [7] was “inactive” and the outcome [8] was “inactive”.

For `O=C(Nc1cccc(-c2cc(-c3c(Cl)cccc3Cl)no2)c1)c1cncc(-c2cccs2)c1`, the growth inhibition [1] was 39%, the inhibition [2] was -1% and the inhibition [3] was -2%. For the same compound, the growth inhibition [4] was 91% (active), the outcome [5] was “inactive” and the outcome [6] was “inactive”. For the same compound, the outcome [7] was “inactive” and the outcome [8] was “inactive”.

With `CN(c1ccc(NC(=O)Nc2cc(C(F)(F)F)ccc2F)cc1)c1ccnc(NCCN2CCCC2)n1` the growth inhibition [1] was 1%, the inhibition [2] was 94% (active) and the inhibition [3] was -2%. For the same compound, the growth inhibition [4] was 93% (active), the outcome [5] was “inactive” and the outcome [6] was “inactive”. The outcome [7] was “inactive” and the outcome [8] was “inactive”.

With `CCCC(N)C(=O)NC1CCN(c2c(F)c(N)c3c(=O)c(C(=O)O)cn4c3c2Oc2ccccc2-4)C1` (stereo not given) the growth inhibition [1] was 98% (active), the inhibition [2] was 66% (active) and the inhibition [3] was -5%. For the same compound, the growth inhibition [4] was 98% (active), the outcome [5] was “inactive” and the outcome [6] was “inactive”. The outcome [7] was “inactive” and the outcome [8] was “inactive”.
